# D2 ag-1 = HTS Assay for Allosteric Agonists of the Human D2 Dopamine Receptor: Primary Screen for Agonists | AID 485358, 2010 | activation, % at 2 µM | D(2) dopamine receptor (Homo sapiens), P14416 | 340,000 tested, 0.53% active | HEK293 T-REx D2 cells, calcium flux agonist mode;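 active = activation over 3 SD above normal in the single-dose calcium agonist read, cut at about 30% in these data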; note: 0% is about no effect
# Target sequence (P14416 whole entry, looked up): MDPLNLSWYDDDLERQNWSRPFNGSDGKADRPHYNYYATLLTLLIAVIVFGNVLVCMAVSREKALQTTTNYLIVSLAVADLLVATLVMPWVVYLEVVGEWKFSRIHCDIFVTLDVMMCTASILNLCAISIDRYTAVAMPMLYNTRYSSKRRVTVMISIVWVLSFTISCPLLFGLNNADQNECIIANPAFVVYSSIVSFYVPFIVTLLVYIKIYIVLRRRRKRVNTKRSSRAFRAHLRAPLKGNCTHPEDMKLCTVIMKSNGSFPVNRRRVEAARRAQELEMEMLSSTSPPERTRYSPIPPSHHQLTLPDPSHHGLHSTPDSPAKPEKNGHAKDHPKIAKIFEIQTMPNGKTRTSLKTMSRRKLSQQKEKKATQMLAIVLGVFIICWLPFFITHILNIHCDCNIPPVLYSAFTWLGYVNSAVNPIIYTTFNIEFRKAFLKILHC
#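 In this primary screen, compounds producing a positive calcium signal within 180 s of addition to tetracycline-induced, force-coupled HEK293 Trex D2 cells are flagged; cells are dye-loaded with a no-wash calcium kit beforehand.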
# D2 PAM-1 = HTS Assay for Positive Allosteric Modulators of the Human D2 Dopamine Receptor: Primary Screen for Potentiators | potentiation, % at 10 µM | D(2) dopamine receptor (Homo sapiens), P14416 | HEK293 T-REx D2, calcium flux, EC20 dopamine potentiation | 340,000 tested, 0.34% active | AID 485347, 2010;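 active = potentiation over 3 SD above the plate norm, cut at about 30% in these data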; note: 0% is about no effect
#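 Using a no-wash calcium dye in inducible, force-coupled HEK293 Trex cells expressing D2, we tracked fluorescence each second for 180 s after compound, then for 180 s after EC20 dopamine to detect augmented signalling.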
# D2 antag = HTS Assay for Allosteric Antagonists of the Human D2 Dopamine Receptor: Primary Screen for Antagonists; D(2) dopamine receptor (Homo sapiens), P14416; HEK293 TREx D2 cells, calcium flux, dopamine EC80; inhibition, % at 10 µM; 340,000 tested, 2% active; in the data active = inhibition above about 30%; inactive = below that, where a call was filed; note: 0% is about no effect
#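 Overnight-induced (tetracycline, 30 C) HEK293 T-REx cells carrying force-coupled D2 receive a no-wash calcium dye, then compound, then EC80 dopamine at 180 s; signals are read kinetically throughout.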
# D2 ag-2 = Beta-Arrestin HTS for Positive Allosteric Modulators of the Human D2 Dopamine Receptor: Agonists; 360,000 tested, 0.084% active; DiscoveRx PathHunter D2 beta-arrestin, luminescence, 90 min; 100% = 57 uM dopamine signal; activation, % (no concentration beside the values); D(2) dopamine receptor (Homo sapiens), P14416; AID 624465, 2012; in the data active = activation above about 40%
#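 Agonist mode: compounds alone added to overnight-plated D2 PathHunter cells for 90 min at 37 C, with 57 uM final dopamine (EC100) defining full response. Beta-arrestin recruitment detected by chemiluminescent reagent, read after 1 h at ambient temperature.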
# D2 PAM-2 = Beta-Arrestin HTS for Positive Allosteric Modulators of the Human D2 Dopamine Receptor: Potentiators. D(2) dopamine receptor (Homo sapiens), P14416. DiscoveRx D2 beta-arrestin cells, luminescence, 90 min; 100% = 57 uM dopamine signal. potentiation, % (concentration not given with the values). 360,000 tested, 0.23% active; in the data active = potentiation above about 50%
#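 D2 cells co-treated with compound plus 50 nM dopamine (EC20) for 90 min at 37 deg C to detect potentiation. Beta-arrestin recruitment was read as enzyme-fragment luminescence after 1 h at ambient temperature. Full response was set by 57 uM dopamine.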
# Active calls of the source: *; / = not tested or not shown; ! = a repeat was not active. An excerpt weighted towards active compounds, which were near 2.4% of everything screened.
SMILES,D2 ag-1,D2 PAM-1,D2 antag,D2 ag-2,D2 PAM-2
CN(CC(=O)Nc1ccc(F)c(F)c1F)C(=O)Cc1ccc2c(c1)OCCO2,-0.1,-1.0,35.1*,0.5,1.1
O=C(C1CC1)N1CCc2cc(Br)cc(S(=O)(=O)NCCN3CCOCC3)c21,0.3,-16.3,39.9*,0.0,-8.6
O=C(O)/C(=C\c1cccs1)Sc1nnc(-c2ccc(F)cc2)o1,1.1,0.8,35.0*,-2.1,-2.8
Nn1c(SCC(=O)Nc2ccc3c(c2)OCO3)nnc1C1CCCCC1,-0.6,7.1,31.0*,-4.4,-0.2
CCOc1ccc(-n2c(Cc3ccccc3)nnc2SCc2nc(-c3cccs3)no2)cc1,0.3,-8.8,/,/,/
Cn1c(=O)c(C(=O)COC(=O)c2cc(-c3ccccc3)nc3ccccc23)c(N)n(Cc2ccccc2)c1=O,2.9,-5.5,30.6*,/,/
Clc1ncccc1-c1nc2ccccc2s1,-0.5,65.7*,4.7,0.0,-4.8
CNCCCN1c2ccccc2CCc2ccccc21,1.7,-22.7,39.1*,-0.8,-28.0
Fc1ccccc1OCCCN1CCOCC1,0.5,2.2,31.1*,-2.2,-9.6
CCOC(=O)C1(Cc2ccccc2)CCN(Cc2cnn(-c3ccccc3)c2)CC1,-1.0,-18.3,33.3*,-5.1,-16.7
Cc1ccc(S(=O)(=O)CC(=O)Nc2sc3c(c2C#N)CCCC3)cc1,-0.7,4.7,/,/,/
CC(=O)c1cccc(NC(=O)Cn2nc(C)n3cccc3c2=O)c1,-1.6,6.5,/,/,/
CCOC(=O)CSc1nc2sc3c(c2c(=O)n1Cc1ccccc1)CC(C)CC3 (stereo not drawn),1.1,0.7,/,/,/
O=C(O)CCCC(=O)Nc1ccc(N2CCCC2)cc1,-0.1,1.0,-2.7,5.1,69.2*
O=c1c2c(nc3cc(-c4ccccc4)[nH]n13)CCC2,-0.1,-3.9,-19.4,0.7,-9.2
O=C(CSc1nnc(-c2ccccn2)n1Cc1ccccc1)Nc1ccc2c(c1)OCO2,0.0,32.2*,14.6,-1.4,-22.4
Cc1cc(C)c(S(=O)(=O)N/N=C/c2ccc3c(c2)OCO3)c(C)c1,8.7,-21.1,73.8*,2.5,-21.5
Cc1ccc(S(=O)(=O)Nc2cccc(C(=O)NCC(c3ccccc3)N(C)C)c2)cc1F (stereo not drawn),0.0,-28.2,79.2*,-2.7,-4.5
COc1ccc(OC)c(C2=NOC(C(=O)NCc3cccnc3)C2)c1 (stereo not drawn),0.1,2.9,-17.1,-0.8,-2.4
Cc1ccc(S(=O)(=O)N(Cc2ccc(F)cc2)Cc2ccco2)cc1,-0.2,-16.7,-17.7,2.9,-3.0
Cc1cccc(C(=O)N2CCCC(N3CCN(c4cccc(Cl)c4)CC3)C2)n1 (stereo not drawn),-0.2,2.7,4.3,1.1,-20.5
O=C(CCCOc1ccccc1)Nc1nc2ccccc2[nH]1,-0.4,69.7*,-1.8,-1.9,-0.8
O=C(NCC1CCCN(Cc2ccccc2F)C1)c1cccc(C(F)(F)F)c1 (stereo not drawn),1.5,-15.1,31.5*,-4.8,-9.8
COc1ccc(CNC(=O)CN(C(=O)c2snc(C(N)=O)c2N)c2ccc(F)cc2)cc1,0.1,15.2,-19.4,-1.7,-4.9
CCc1ccc(NC(=O)CC2C(=O)N(c3cccc(C)c3)C(=O)N2Cc2cccc(OC)c2)cc1 (stereo not drawn),0.3,-2.7,/,/,/
SMILES,D2 ag-1,D2 PAM-1,D2 antag,D2 ag-2,D2 PAM-2
CN1CCCN(Cc2nc(-c3ccc(Cl)cc3)no2)CC1,1.0,7.8,11.4,-1.4,-13.9
C=CCOc1ccccc1CN(C(=O)CCl)c1ccc2c(c1)OCO2,0.2,4.6,33.0*,-3.8,-3.4
CC1CCN(CC[C@H]2CCCN2S(=O)(=O)c2cccc(O)c2)CC1,0.2,-20.9,34.3*,-5.4,-23.4
COc1cc(NC(=O)NCC2CCN(Cc3ccccc3Cl)CC2)cc(OC)c1OC,1.1,-8.4,9.1,2.7,-15.3
O=C(O)c1ccc(-c2ccc(/C=c3/sc4nc5ccccc5n4c3=O)o2)cc1Cl,48.3*,-2.2,34.3*,-1.5,-2.5
Cn1c(=O)oc2cc(S(=O)(=O)NCCC(=O)NCCc3ccc(Cl)cc3)ccc21,-0.1,-11.8,59.1*,0.5,-25.2
Cc1ccc(C(=O)Nc2sc3c(c2C(=O)O)CCCCC3)o1,0.7,3.2,32.1*,-1.1,4.3
Cc1ccccc1NC(=O)Cn1c(=O)n(CCC(=O)NCc2ccc3c(c2)OCO3)c(=O)c2sccc21,0.3,-4.5,/,/,/
CCc1ccccc1NC(=O)Cn1nnc(C(=O)NCc2cccc(OC)c2)c1N,0.0,69.6*!,/,-5.9,-14.2
Cc1ccc(C(=O)NNC(=O)c2csc(N3CCOCC3)n2)o1,0.3,-4.5,16.7,-2.8,-15.7
Cc1ccccc1C(=O)OCCN(C)Cc1ccccc1,-1.9,-20.5,31.5*,-5.3,-15.8
CC(CN1CCC(O)CC1)c1ccccc1 (stereo not drawn),-0.1,6.2,-1.2,-0.8,-9.6
COc1ccc(C)cc1NC(=O)NCc1ccc(F)cc1,-0.7,-20.3,52.8*,-5.7,-22.3
CCN(CC)CCOC(=O)c1cccc(Br)c1,0.1,-8.1,3.9,-3.2,-21.7
CN1\C(=C/C=C/C=C/C=[N+](C)C)C(C)(C)c2ccccc21,46.7*,-3.6,63.0*,8.0,-19.0
COc1ccc(C(CNC(=O)c2oc3ccccc3c2C)N2CCCC2)cc1 (stereo not drawn),0.8,-28.0,76.0*,-4.1,-35.4
c1cnc2ccc(C(c3nnnn3C3CCCCC3)N3CCCCC3)cc2c1 (stereo not drawn),0.6,41.7*,4.8,-2.7,-17.9
CC1CCN(CC(=O)N2CCc3ccccc32)CC1,0.3,-21.8,53.6*,1.8,-10.7
CCn1cc(C(=O)NCCCN(C)c2ccccc2)c(=O)c2cc(S(=O)(=O)N(C)C)ccc21,43.2*,54.1*,29.3,-1.8,-0.8
O=C(Nc1ccn(CCCN2CCN(c3ncccn3)CC2)c(=O)n1)OCc1ccccc1,/,/,/,5.8,/
CNCCCCOc1ccccc1-c1ccccc1,0.9,-30.8,-16.3,-2.1,-36.7
CCOC(=O)CN1CC23C=CC(O2)C(C(=O)NC2CCCC2)C3C1=O (stereo not drawn),-1.0,45.5*,-6.9,0.5,0.0
CCOC(=O)CSc1nc2c(sc3ccccc32)c(=O)n1CCc1ccccc1,0.7,2.5,/,/,/
Cc1ccsc1/C=N\NC(=O)CCc1c(C)n[nH]c1C,-0.8,-1.4,-7.7,-5.8,1.6
CCOC(=O)c1[nH]c(C)c(CCC(=O)Nc2cc(Cl)c(OC)cc2OC)c1C,-0.8,-5.5,/,/,/

# High-throughput results: PubChem, National Center for Advancing Translational Sciences (NCATS)
